An excerpt weighted towards active compounds, which were near 2.8% of everything screened.
PG9 Ab binder: PG9 antibody binding by small molecule. 0.43% of 360,000 active. AID 624416. inhibition, % at 6.7 µM. TR-FRET gp120-PG9 antibody binding; in the data active = inhibition above about 8.5%
JMJD2C inh: blocks human GASC-1 demethylase activity. Q9H3R0. GST-JMJD2C(1-420) H3K9me3 demethylation, DELFIA europium. inhibition, % at 2.35 µM. 0.069% of 330,000 active. AID 2099;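 active = more than half of a compound's replicate wells show inhibition beyond 50%, single wells judged on their own value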;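 also: signal counts dimethyl H3K9 product captured on neutravidin plate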
PP5 primary: inhibitors of human protein phosphatase 5 (PP5); 0.18% of 320,000 active; inhibition, % at 6.7 µM; purified PP5c, OMFP substrate fluorescence;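 active = inhibition above the campaign's mean inhibition across all tested compounds plus 3 SD, cut at about 9.5% in these data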
PP1 inh: blocks human PP1-alpha phosphatase, a PP5 counter-screen; purified PP1alpha, OMFP fluorescence; AID 2235; inhibition, % at 6.7 µM; P62136; 0.9% of 320,000 active;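 active = inhibition above the mean inhibition of all tested compounds plus 3 SD, computed separately for each screening campaign, cut at about 15% in these data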
Target sequence (P62136 whole entry, looked up): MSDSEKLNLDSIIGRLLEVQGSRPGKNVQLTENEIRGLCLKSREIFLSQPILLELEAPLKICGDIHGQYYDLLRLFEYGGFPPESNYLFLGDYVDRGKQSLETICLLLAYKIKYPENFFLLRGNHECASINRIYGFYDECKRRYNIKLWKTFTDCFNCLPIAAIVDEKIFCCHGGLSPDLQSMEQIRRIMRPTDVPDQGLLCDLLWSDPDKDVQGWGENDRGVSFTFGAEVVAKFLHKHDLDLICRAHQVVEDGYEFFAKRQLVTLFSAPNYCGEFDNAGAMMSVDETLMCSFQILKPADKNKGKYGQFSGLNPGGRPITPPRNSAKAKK
proKLK7 act: activates the human kallikrein-7 zymogen. P49862. purified proKLK7, EDANS-DABCYL substrate fluorescence; 100% is mature enzyme control, 0% vehicle. activation, % at 7 µM. 0.9% of 370,000 active. AID 652039;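 active = activation above the mean of all tested compounds plus 3 SD, computed per campaign excluding outliers beyond control limits, cut at about 13% in these data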
Rev-erbA mod: modulators of human Rev-erb alpha DNA binding; P20393; Rev-erbα–FITC-DNA binding, fluorescence polarization, 90 min; activity, % at 10 µM; 0.79% of 370,000 active;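 active = activity above about 14%, limit read from the data; passing the limit was not always enough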
Rev-erbA confirm: confirmation of modulators of human Rev-erb alpha DNA binding. activation, % at 25 µM. Rev-erb alpha FITC-DNA binding, fluorescence polarization, 90 min. 61% of 3,000 active. shares compounds with Rev-erbA mod;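 active = activation at or above a set limit, or at least 3 SD above the negative control mean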
RORg counter: counter-screen for Rev-erb alpha modulators: RORgamma DNA binding; AID 1259320; shares compounds with Rev-erbA mod; 8% of 910 active; IC50, µM; purified RORgamma protein-FITC-DNA binding, fluorescence polarization;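 active = Compounds whose fitted half-maximal concentration for disrupting protein-DNA binding is below 10 micromolar; the record names Rev-erb in its text, so the target is in doubt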
Of the large screens only hits and unclear results are named; the others gave an inactive call (follow-up assays come after a bar, where shown).

Cn1c(/C(C#N)=C(\O)c2ccc(Cl)s2)nc2ccccc21	Rev-erbA mod 49.7 | Rev-erbA confirm inactive
O=C(COc1ncnc2ccccc12)NCCC1=CCCCC1	none
CCOC(=O)c1sc(NC(=O)C(C)C)c(C#N)c1C	Rev-erbA mod 47.0 | Rev-erbA confirm 25.9
COc1cc(C(C(=O)NC2CCCCC2)N(C(=O)Cc2c[nH]c3ccccc23)c2ccccc2C)cc(OC)c1OC (centres undefined)	none
Cc1cccc(-c2nc3c(c(=O)c4ccccc4n3C)c(=O)n2-c2ccccc2)c1	Rev-erbA mod 39.9 | Rev-erbA confirm 29.3
COCCn1c(=NC(=O)CCS(=O)(=O)c2ccccc2)sc2cc(C(=O)OC)ccc21	Rev-erbA mod 205 | Rev-erbA confirm 137 | RORg counter inactive
Cc1cc2cc3c(cc2nc1SCC(=O)N1CCOCC1)OCO3	none
COC(=O)c1sc2nc(SCc3ccccc3C)n(N)c(=O)c2c1C	Rev-erbA mod 107 | Rev-erbA confirm inactive
CC[C@H](C)[C@H](N)C(=O)O	none (no result: PG9 Ab binder, JMJD2C inh, PP5 primary, PP1 inh, proKLK7 act)
COC(=O)c1ccc(N/C=C/C(=O)c2ccc(OC)c(OC)c2)cc1	Rev-erbA mod 23 | Rev-erbA confirm inactive
O=C(CCS(=O)(=O)c1ccccc1)Nc1ccc(F)cc1Cl	none (no result: PG9 Ab binder, JMJD2C inh, PP5 primary, PP1 inh)
O=C(Nc1cccc(Cl)c1)Nc1nccs1	none
COc1ccccc1-c1ccc2c(c1)C(C)(Cc1cccc(C#N)c1)C(=O)N2 (centres undefined)	Rev-erbA mod 45.7 (no result: JMJD2C inh, PP5 primary, PP1 inh) | Rev-erbA confirm 43.4 | RORg counter inactive
COc1cc(-c2cc(C(=O)Nc3cccc(S(=O)(=O)N(C)C)c3)c3ccccc3n2)cc(OC)c1OC	Rev-erbA mod 15.2 | Rev-erbA confirm inactive
C[C@@H]1CCN(C2CC2)S(=O)(=O)c2ccc(N3CC[C@@H](O)C3)cc2O1	none (no result: PG9 Ab binder, JMJD2C inh, PP5 primary, PP1 inh)
Cc1cc(C)n(Cc2ccc(C(=O)O)cc2)n1	none (no result: JMJD2C inh)
O=C(NC1CCCCN(Cc2cccc(Cl)c2)C1=O)c1cccc2nsnc12 (centres undefined)	none (no result: PG9 Ab binder, JMJD2C inh, PP5 primary, PP1 inh)
COc1ccc(-n2c(C)cc(C(=O)COC(=O)c3cc(NC(=O)c4cccs4)c(OC)c(OC)c3)c2C)cc1	Rev-erbA mod 32 | Rev-erbA confirm inactive
COc1ccnc(N2CCN(c3ccc(Cl)cc3)CC2)c1C#N	none
Cc1ccc(C(=O)NC(=S)Nc2ccc(-c3cc4ccccc4oc3=O)cc2)c(C)c1	Rev-erbA mod 67.9 | Rev-erbA confirm 18.0
Cc1ccc(Cc2c(-c3ccc(C#N)cc3)nc3ccc(Br)cn23)cc1	Rev-erbA mod 29 (no result: JMJD2C inh, PP5 primary, PP1 inh) | Rev-erbA confirm inactive
CCCC1CCC2(CCCN2CCOC(=O)Nc2ccccc2C)CC1 (centres undefined)	none (no result: PG9 Ab binder, JMJD2C inh, PP5 primary, PP1 inh, proKLK7 act)
COC(=O)[C@]12C[C@H](CC(=O)N3CCN(C(=O)C4CC4)CC3)C(=O)N(Cc3ccccc3)C1=C[C@H](COCc1ccccc1)O[C@@H]2C	none (no result: PG9 Ab binder, JMJD2C inh, PP5 primary, PP1 inh)
CCN1C(=O)c2cccc3c(S(=O)(=O)Nc4c(C)n(C)n(-c5ccccc5)c4=O)ccc1c23	none
CCC(C)Sc1ccc(-c2nc3ccc(Cl)cn3c2NCc2ccccc2)cc1 (centres undefined)	Rev-erbA mod 26.3 (no result: PP5 primary, PP1 inh) | Rev-erbA confirm inactive
COc1cc(/C=C2/SC(=S)N(CC(=O)O)C2=O)ccc1OC(=O)c1ccco1	Rev-erbA mod 25 | Rev-erbA confirm inactive
O=C(CSC1=Nc2ccccc2C2CC=NN12)Nc1ccc(F)c(F)c1F (centres undefined)	Rev-erbA mod 18 | Rev-erbA confirm inactive
O=C(Nc1ccc(N2C(=O)[C@@H]3[C@H](C2=O)[C@@H]2C=C[C@H]3C2)c(Cl)c1)c1ccccn1	none (no result: PG9 Ab binder, JMJD2C inh, PP5 primary, PP1 inh, proKLK7 act)
O=C(Nc1cc(-c2nc3ccccc3s2)ccc1Cl)c1ccc2c(c1)OCO2	Rev-erbA mod 28 | Rev-erbA confirm inactive
N#Cc1ccc(-c2cccnc2)nc1SCC(=O)Nc1sc2c(c1C#N)CCC2	none (no result: PG9 Ab binder, proKLK7 act)
CC[n+]1c(/C=C2\Sc3ccccc3N2C)ccc2cccc(C)c21	none (no result: PP5 primary, PP1 inh, Rev-erbA mod)
O=S(=O)(NCCOc1ccccc1F)c1cccc(Br)c1	Rev-erbA mod 18 | Rev-erbA confirm inactive

High-throughput results from PubChem.
